Experimental data published in the supplement of paper PMC6555819.

Key:
Assay in all cases: PBM binding z-score (relative to random genomic background probes); higher = stronger binding; sequences stand for … in GC…GCGATTGACAGCGTAGAATGAAGG
[1] = system: FXR:RXRa (NR concentration 270 nM, RXRa partner concentration 90 nM)
Procedure, shortened: (§1)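 Regression normalization was applied to scanned fluorescence from custom Agilent 4×180K protein-binding microarrays. Before scanning, arrays were incubated 1 h with ligand-free nuclear receptor dimers, and binding was detected with antibodies against each partner (one per run). Binding z-scores use the random background probes as reference.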

[2] = system: LXRa:RXRa (NR concentration 270 nM, RXRa partner concentration 90 nM)
Procedure, shortened: as §1

[3] = system: LXRa homodimer (NR concentration 270 nM)
Procedure, shortened: as §1

[4] = system: LXRb:RXRa (NR concentration 270 nM, RXRa partner concentration 90 nM)
Procedure, shortened: as §1

[5] = system: PPARa:RXRa (NR concentration 270 nM, RXRa partner concentration 90 nM)
Procedure, shortened: as §1

[6] = system: PPARg:RXRa (NR concentration 180 nM, RXRa partner concentration 90 nM)
Procedure, shortened: as §1

[7] = system: PPARg:RXRa 270nM:90nM, anti-RXR (NR concentration 270 nM, RXRa partner concentration 90 nM)
Procedure, shortened: as §1

[8] = system: PPARg:RXRa 30nM:10nM, anti-RXR (NR concentration 30 nM, RXRa partner concentration 10 nM)
Procedure, shortened: as §1

[9] = system: PPARg:RXRa 90nM:30nM, anti-RXR (NR concentration 90 nM, RXRa partner concentration 30 nM)
Procedure, shortened: as §1

[10] = system: LXRb homodimer (NR concentration 270 nM)
Procedure, shortened: as §1

Row | Sequence | PBM binding z-score [1] | PBM binding z-score [2] | PBM binding z-score [3] | PBM binding z-score [4] | PBM binding z-score [5] | PBM binding z-score [6] | PBM binding z-score [7] | PBM binding z-score [8] | PBM binding z-score [9] | PBM binding z-score [10]
1 | TCGAGTAGGTTACGGTGGCATTCAGGGATGAAGA | 0.0909 | 0.257 | -0.578 | 0.0794 | 1.81 | 1.73 | 2.29 | 1.44 | 1.9 | 
2 | CCTAGTAGGTTACGAGGGGGCATTCAGTGCGAAT | 3.31 | 7.55 | 1.8 | 6.51 | 4.13 | 5.11 | 5.4 | 2.24 | 4.28 | 
3 | CCGAGTAGGTTTCGAGGGGGCATTCAGTGCGAAT | 1.41 | 2.96 | 1.18 | 4.53 | 2.37 | -0.183 | 1.67 | 0.107 | 1.44 | 
4 | TCGAGTAGGTTACGTGGGCATTCAGGGATGAAGA | -0.0639 | 0.328 | -0.386 | 0.112 | 1.25 | 0.953 | 1.36 | 1.14 | 1.11 | 
5 | CTATGTCGGTTAAGGGGGTCATTCAGTTTGAAAG | 4.86 | 5.24 | 4.38 | 6.42 | 5.65 | 5.4 | 6.26 | 3.98 | 5.7 | 
6 | TAGAGTAGGTTACGGGGGCATTCAGGGATGAAGA | 2.76 | 3.19 | 1.55 | 5.06 | 4.61 | 7.4 | 6.43 | 4.51 | 5.78 | 
7 | TCGAGTTGGTTACGGGGGCATTCAGGGATGAAGA | 2.61 | 2.2 | 0.889 | 4.62 | 2.89 | 1.84 | 2.84 | 2.24 | 2.63 | 
8 | CCGAGTAGGTTACGAGGTGGCATTCAGTGCGAAT | 0.103 | 2.1 | -0.445 | 0.601 | 1.61 | 1.79 | 2.03 | 0.157 | 1.16 | 
9 | CCGAGTAGGTTACGAGCGGGCATTCAGTGCGAAT | 0.242 | 7.14 | 0.879 | 4.08 | 0.9 | 0.617 | 0.819 | -0.546 | 0.27 | 
10 | CTATCTAGGTTAAGGGGGTCATTCAGTTTGAAAG | 5.03 | 4.71 | 2.63 | 6.25 | 5.95 | 8.5 | 7.76 | 6.25 | 7.89 | 
11 | CCGCGTAGGTTACGAGGGGGCATTCAGTGCGAAT | 2.11 | 7.21 | 1.61 | 6.37 | 3.17 | 0.847 | 2.86 | 0.411 | 2.18 | 
12 | CCGAGTAGGCTACGAGGGGGCATTCAGTGCGAAT | 0.473 | 3.15 | 0.222 | 3.4 | 1.72 | 0.0175 | 1.1 | -0.389 | 0.48 | 
13 | TCGAGTAGGATACGGGGGCATTCAGGGATGAAGA | 1.26 | 1.43 | 0.346 | 3.58 | 2.35 | 1.24 | 2.72 | 2.22 | 2.53 | 
14 | TCGAGTAGGTTACGGGGGAATTCAGGGATGAAGA | 0.979 | 1.58 | 0.0777 | 2.86 | 2.8 | 3.75 | 4.02 | 2.24 | 3.53 | 
15 | CTATGTAGGTTAAGGGGGCCATTCAGTTTGAAAG | 1.41 | 1.83 | 0.578 | 4.2 | 4.65 | 7 | 6.86 | 4.73 | 6.88 | 
16 | CTAAGTAGGTTAAGGGGGTCATTCAGTTTGAAAG | 5.01 | 4.96 | 3.1 | 6.08 | 6.01 | 8.37 | 7.83 | 6.33 | 8.16 | 
17 | TCGGGTAGGTTACGGGGGCATTCAGGGATGAAGA | 3.9 | 4.06 | 2.17 | 5.75 | 4.69 | 5.73 | 5.54 | 3.74 | 4.7 | 
18 | CTATGTAGGTTAAAGGGGTCATTCAGTTTGAAAG | 6.38 | 5.21 | 4.18 | 5.82 | 6.43 | 9.57 | 8.21 | 7.05 | 8.61 | 
19 | CTATGTAGGTTAAGGGGGTCAATCAGTTTGAAAG | 4.51 | 4.86 | 1.5 | 5.67 | 5.86 | 8.09 | 7.41 | 5.18 | 7.66 | 
20 | TCGAATAGGTTACGGGGGCATTCAGGGATGAAGA | 3.92 | 3.9 | 1.2 | 5.78 | 5.11 | 5.71 | 5.84 | 4.46 | 5.39 | 
21 | TCGAGTAGGTTACGGGGGCGTTCAGGGATGAAGA | 1.63 | 2.21 | 0.585 | 4.83 |  | 4.72 | 4.75 | 2.93 | 3.91 | 
22 | TCTAGTTGGTCACGGGGGTCACACACGACGGGTA | 5.12 | 4.95 | 2.06 |  | 5.15 | 5.57 | 6.09 | 4.82 | 5.65 | 9.37
23 | CCTTACGGGTCAAGGTTATACCACGGGTGGTACG | 5.46 | 3.7 | 0.309 |  | 4.99 | 4.6 | 4.47 | 1.63 | 3.83 | 0.0291
24 | CTATGTAGGTTAAGGGGGTCATTGAGTTTGAAAG | 5.19 | 4.98 | 2.68 | 6.12 |  | 8.96 | 7.92 | 5.98 | 8.13 | 
25 | ACTAGTTGGTCAGCTGAGGTCACACAAAATTCGG | 4.18 | 3.22 | 2.26 |  | 3.85 | 1.45 | 2.46 | 0.399 | 1.64 | 0.719
26 | CAAAATAGGTCAAGAGGTCAAAGTCCGCTTCCCG | 7.64 | 6.57 | 6.23 |  | 6.57 | 9.42 | 8.19 | 6.55 | 8.11 | 2.46
